# Screening results from PubChem BioAssay.
# PLCb3 inh: blocks human PLC-beta3 enzyme activity; Q01970; Purified PLC-beta3, fluorogenic substrate, fluorescence; inhibition, % at 12.2 µM; actives 0.18% (n = 370,000); AID 720704; in the data active means inhibition above about 11%;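 further: 0% = median of compound wells on plate and 100% = full blocker control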
# ADAM17 inh: ADAM17 inhibition, QFRET primary screen; P78536; recombinant ADAM17, EDANS/DABCYL FRET peptide cleavage; inhibition, % at 6.95 µM; actives 0.83% (n = 370,000);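 active means inhibition above the mean of compounds lying between control limits plus 3 SD, set per campaign, cut at about 8.5% in these data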;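 further: 0% = DMSO-only wells as the low control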
# ADAM10 inh: inhibitors of human ADAM10 | O14672 | AID 720582 | recombinant ADAM10, EDANS/DABCYL FRET peptide cleavage, 3 h | inhibition, % at 7 µM | actives 0.62% (n = 370,000);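 active means inhibition above a per-campaign cutoff equal to the mean of compounds falling between control-based bounds plus 3 SD, cut at about 20% in these data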;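 further: 0% = DMSO wells while the 100% control is not disclosed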
# PLC-gamma1 inh: inhibitors of human phospholipase C gamma1; P19174; actives 0.84% (n = 370,000); inhibition, % at 12.2 µM; purified PLC-gamma1, fluorogenic substrate, fluorescence
# Target sequence (P19174 whole entry, looked up): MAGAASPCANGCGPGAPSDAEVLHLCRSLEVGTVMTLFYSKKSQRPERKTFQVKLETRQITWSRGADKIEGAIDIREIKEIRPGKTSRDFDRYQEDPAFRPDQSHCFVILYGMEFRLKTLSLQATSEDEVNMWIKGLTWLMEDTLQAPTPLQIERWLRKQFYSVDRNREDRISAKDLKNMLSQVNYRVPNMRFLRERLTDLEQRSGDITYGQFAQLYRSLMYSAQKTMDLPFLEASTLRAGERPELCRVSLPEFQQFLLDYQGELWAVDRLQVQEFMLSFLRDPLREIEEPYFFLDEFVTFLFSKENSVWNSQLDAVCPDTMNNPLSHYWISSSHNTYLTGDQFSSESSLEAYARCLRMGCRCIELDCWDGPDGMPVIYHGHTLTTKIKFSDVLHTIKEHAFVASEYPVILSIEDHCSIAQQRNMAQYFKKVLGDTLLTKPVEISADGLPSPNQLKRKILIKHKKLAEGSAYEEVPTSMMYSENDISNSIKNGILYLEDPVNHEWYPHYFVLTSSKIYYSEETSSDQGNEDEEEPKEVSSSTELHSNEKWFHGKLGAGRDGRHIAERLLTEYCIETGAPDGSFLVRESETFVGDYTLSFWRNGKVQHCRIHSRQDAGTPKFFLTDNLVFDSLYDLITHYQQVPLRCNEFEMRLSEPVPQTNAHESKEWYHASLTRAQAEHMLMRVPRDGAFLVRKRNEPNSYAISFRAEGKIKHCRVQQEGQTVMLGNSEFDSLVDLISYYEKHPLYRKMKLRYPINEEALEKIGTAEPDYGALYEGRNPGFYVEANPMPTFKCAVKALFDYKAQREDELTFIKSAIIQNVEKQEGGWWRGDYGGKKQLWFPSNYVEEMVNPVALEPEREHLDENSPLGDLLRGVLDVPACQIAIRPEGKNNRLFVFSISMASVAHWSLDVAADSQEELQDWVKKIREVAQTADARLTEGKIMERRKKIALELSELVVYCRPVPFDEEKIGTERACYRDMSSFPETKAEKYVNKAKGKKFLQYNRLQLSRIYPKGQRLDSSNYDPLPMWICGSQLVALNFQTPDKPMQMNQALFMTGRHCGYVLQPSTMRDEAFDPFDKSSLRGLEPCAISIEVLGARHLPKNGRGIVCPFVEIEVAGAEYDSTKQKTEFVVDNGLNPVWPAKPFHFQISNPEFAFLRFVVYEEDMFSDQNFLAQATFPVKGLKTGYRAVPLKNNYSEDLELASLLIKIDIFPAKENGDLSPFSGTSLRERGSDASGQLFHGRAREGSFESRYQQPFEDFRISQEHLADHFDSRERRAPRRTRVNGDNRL
# KLK7 zymogen act: proKLK7 (human) activation, primary screen | AID 652039 | actives 0.9% (n = 370,000) | purified proKLK7, EDANS-DABCYL substrate fluorescence; 100% is mature enzyme control, 0% vehicle | P49862 | activation, % at 7 µM;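 active means activation above the mean of all tested compounds plus 3 SD, computed per campaign excluding outliers beyond control limits, cut at about 13% in these data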
# ADAM10 confirm: confirmation of inhibitors of human ADAM10; ADAM10 QFRET peptide cleavage, EDANS fluorescence; actives 1% (n = 2,100); shares compounds with ADAM10 inh; inhibition, % at 6.95 µM; AID 743208;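 active means inhibition above about 20% chosen separately for each screening run, limit read from the data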;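 further: 0% = DMSO wells and 100% = marimastat wells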
# ADAM17 counter: counter-screen for ADAM10 exosite inhibitors: inhibitors of human ADAM17. shares compounds with ADAM10 inh. ADAM17 QFRET peptide cleavage, EDANS fluorescence. inhibition, % at 6.95 µM. actives 0.5% (n = 2,100);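 active means mean triplicate inhibition above the solvent-only control wells' mean plus 3 SD, cut at about 12% in these data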;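 further: 0% = DMSO wells and 100% = marimastat wells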
# ADAM10 counter: inhibits human ADAM10 in ADAM17 exosite counter-screen; shares compounds with ADAM17 inh; actives 47% (n = 2,900); AID 743256; recombinant ADAM10, EDANS/DABCYL FRET peptide cleavage, 3 h; inhibition, % at 6.95 µM;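 active means mean inhibition over the triplicate runs exceeds the activity threshold set in the earlier primary screen, cut at about 20% in these data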;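 further: 0% = DMSO wells and 100% = marimastat wells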
# ADAM17 confirm: confirmation of inhibitors of human ADAM17; inhibition, % at 6.95 µM; AID 743257; shares compounds with ADAM17 inh; recombinant ADAM17, EDANS/DABCYL QFRET peptide cleavage; actives 65% (n = 2,900);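 active means mean inhibition across replicates above the hit cutoff set in the primary screen, cut at about 8.5% in these data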;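 further: 0% = DMSO wells and 100% = marimastat wells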
# PLCgamma1 ctr: counter-screen for PLC-beta3 inhibitors: inhibitors of human PLC-gamma1; shares compounds with PLC-gamma1 inh; purified PLC-gamma1, fluorogenic substrate, fluorescence; inhibition, % at 12.3 µM; actives 3.1% (n = 3,300); AID 743258
# PLCbeta3 conf: human PLC-beta3 inhibition, confirmation | actives 1% (n = 3,300) | shares compounds with PLC-gamma1 inh | purified PLC-beta3, fluorogenic substrate fluorescence | inhibition, % at 12.3 µM; in the data active means inhibition above about 11%
# Numbers without * were called inactive; . = not tested or not shown. Sampled rows, rich in hits. Any-hit rate of the full collection: about 2.9%. Unless noted, no stated cut-off is given here; in the data, active means inhibition above about 9.5%; inactive means the rest.
SMILES,PLCb3 inh,ADAM17 inh,ADAM10 inh,PLC-gamma1 inh,KLK7 zymogen act,ADAM10 confirm,ADAM17 counter,ADAM10 counter,ADAM17 confirm,others
CCCN(CCC)Cc1cc(=O)oc2cc(C)c(C)cc12,-29,-9,-51,-21,1,.,.,.,.,
C/C(=N\OCC(=O)Nc1ccccc1C(C)(C)C)c1ccc2c(c1)OCCO2,-14,3,9,1,-1,.,.,.,.,
Cc1ccc(C(=O)Nc2nnc(NC(=S)Nc3ccccc3)s2)cc1,-45,9.2*,24*,-22,-1,12,4,-9,3,
O=C1CCCN1c1ccc(S(=O)(=O)Oc2cccc(Cl)c2)cc1[N+](=O)[O-],3,9.7*,20*,9.6*,0,3,1,5,5,PLCgamma1 ctr=-3;PLCbeta3 conf=4
CCN(CC)S(=O)(=O)c1ccc(NC(=O)COC(=O)CCc2cc(OC)c(OC)c(OC)c2)cc1,11*,11*,28*,8,-1,6,1,5,3,PLCgamma1 ctr=-3;PLCbeta3 conf=-3
CC1(C)CC(=O)C=C(c2ccc(COC(=O)c3ccccc3)cc2)C1=O,-4,-4,-6,-1,0,.,.,.,.,
O=C(c1cc(C2CCCCN2S(=O)(=O)Cc2ccccc2)on1)N1CCOCC1 (stereo not drawn),-2,0,0,-2,1,.,.,.,.,
CCOc1ccccc1NC(=O)N1CCCC1C(=O)NCc1cccs1 (stereo not drawn),-3,1,-1,2,0,.,.,.,.,
CCOC(=O)[C@@H]1c2[nH]c3ccccc3c2C[C@@]2(C(=O)OC)C=CCN12,-57,-21,-47,-37,1,.,.,.,.,
COC(CNC(=O)[C@H](Cc1ccccc1)NC1(C(=O)NC2CCCCC2)CCC1)OC,-1,-3,-4,-2,.,.,.,.,.,
Cc1ccc(S(=O)(=O)N2CCN(C(=O)COC(=O)COc3ccc(Br)cc3)CC2)c(C)c1,0,2,-3,1,-1,.,.,.,.,
COC(=O)C1=C(C)N(C)C(=NCC2CC2)NC1c1cccc(Cl)c1 (stereo not drawn),-3,-6,-10,-1,1,.,.,.,.,
CC(C)N(C)c1ncnc2c1ncn2[C@H]1CN(CCN2CCOCC2)C[C@@H](CO)O1,2,-5,-9,-1,0,.,.,.,.,
CSc1ccccc1OCc1cc(C(=O)N2CCc3[nH]cnc3C2c2ccccn2)no1 (stereo not drawn),-11,11*,25*,4,-1,8,3,-1,2,
CCOC(=O)NCc1ccc(S(=O)(=O)Nc2ccc(C)cc2)cc1,4,11*,14,13*,0,.,.,5,4,PLCgamma1 ctr=-7;PLCbeta3 conf=-4
O=C(COC(=O)c1ccccc1O)Nc1cccc(S(=O)(=O)NC2=NCCCCC2)c1,-6,-3,10,0,3,.,.,.,.,
CC1(NC(=O)c2ccc(C#Cc3cccc(F)c3)cn2)COC1,-13,-28,-100,-9,1,.,.,.,.,
COc1ccc(CCN(C(=S)Nc2ccccc2)C2CC(=O)N(c3ccccc3)C2=O)cc1 (stereo not drawn),4,4,11,6,0,.,.,.,.,
C=CC[C@@H](CC(=O)N(CCO)Cc1ccccc1)C(=O)NC[C@H](OC(=O)[C@@H](CC=C)Cc1ccc(F)cc1)c1ccccc1,4,13*,26*,10*,1,7,2,34*,19*,PLCgamma1 ctr=-5;PLCbeta3 conf=-1
CC(=C/C(=O)O)/C(=C\c1ccc(Br)o1)C(=O)O,-9,-4,-6,0,0,.,.,.,.,
CC[C@@]12C(=O)N(c3cccc(Br)c3)C(=O)N1[C@H](c1ccc(F)cc1)[C@@H]1C(=O)N(C3CCCCC3)C(=O)[C@@H]12,5,11*,26*,5,0,7,2,20*,14*,
COc1cc(OC)c(-n2cc(-c3ccc(OC)c(OC)c3)[nH]c2=S)cc1Cl,-6,2,12,1,0,.,.,.,.,
CC(O)(c1ccccc1)c1nc(-c2ccc(F)c(Cl)c2)cs1 (stereo not drawn),2,3,15,0,0,.,.,.,.,
CN(C)c1ccc(NS(=O)(=O)c2ccc(Cl)cc2)cc1,6,13*,34*,8,1,5,1,8,3,
O=S(=O)(c1ccccc1)N(CC(F)(F)F)c1ccc(C(O)(C(F)(F)F)C(F)(F)F)cc1,4,22*,49*,12*,0,0,1,37*,22*,PLCgamma1 ctr=-11;PLCbeta3 conf=-7
SMILES,PLCb3 inh,ADAM17 inh,ADAM10 inh,PLC-gamma1 inh,KLK7 zymogen act,ADAM10 confirm,ADAM17 counter,ADAM10 counter,ADAM17 confirm,others
CCOC(=O)[C@@H]1[C@H]2COc3ccc(Br)cc3[C@H]2N2C(=O)N(c3cccc(F)c3)C(=O)[C@]12C,1,5,20*,3,1,4,1,.,.,
O=C1CC(=C(c2ccccc2)c2ccccc2)C(=O)N1CCCCN1CCN(c2cccc(Cl)c2)CC1,11*,12*,32*,20*,0,5,1,4,8,PLCgamma1 ctr=-1;PLCbeta3 conf=2
Cc1ccc(-c2n[nH]c(=S)c3ccccc23)cc1S(=O)(=O)NCC1CCCO1 (stereo not drawn),-7,-2,5,1,0,.,.,.,.,
Cc1cccc(Oc2cc(NC(=O)Cn3cnc([N+](=O)[O-])n3)cc([N+](=O)[O-])c2)c1,5,8,28*,11*,1,5,2,.,.,PLCgamma1 ctr=5;PLCbeta3 conf=2
C=CC(=O)N1C/C(=C/c2ccc(F)cc2)C(=O)/C(=C\c2ccc(F)cc2)C1,-31,11*,20*,-14,0,3,0,21*,14*,
Nc1nc2ccccc2n1S(=O)(=O)c1ccccc1,7,9.0*,-1,7,0,.,.,5,4,
